High-throughput results deposited in PubChem by National Center for Advancing Translational Sciences (NCATS).
Hits are enriched below; roughly 9.2% of the tested compounds scored in any of these assays.
NPC1 promoter act = qHTS Assay for NPC1 Promoter Activators. 320,000 compounds, 2.4% hits. Huh7 NPC1 promoter luciferase reporter, 24 h. Potency, µM (highest dose often 9.22 µM), inactives show top-dose activation, actives largely listed as activators. AID 485313, 2010; further: % of control where 0% means no effect; nearly all actives have a fitted effect of over 60% in size
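Stable NPC1-promoter luciferase Huh7 line; cpd (DMSO) 24 h, 37 °C, 5% CO2; Amplite luciferase reagent 10 min RT; luminescence readout. qHTS format.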
SMN2 splice enh = qHTS Assay for Enhancers of SMN2 Splice Variant Expression; 210,000 compounds, 2.8% hits; HEK293 SMN2-luciferase splicing reporter, luminescence, 30-36 h; Potency, µM (top dose mostly 46.1 µM), for the others: at the highest dose activity change, positive = activation, actives largely listed as activators; AID 1458, 2008; further: % of control where 0% means no effect; nearly all actives have a fitted effect of over 55% in size
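qHTS luciferase splicing reporter: luminescence rises when SMN2 exon 7 is included in transfected HEK293 cells. Compound exposure lasted 30-36 h at 37C, with 4.5 mM final sodium butyrate as control, followed by a ONE-Glo read.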
FLuc modulator = qHTS profiling assay for firefly luciferase inhibitor/activator using purifed enzyme and Km concentrations of substrates (counterscreen for miR-21 project). purified FLuc, Km substrates, luminescence inhibition. Potency, µM (top dose mostly 57.5 µM), for the others: at the highest dose activity change, negative = inhibition, usual class: inhibitors. 360,000 compounds, 6.9% hits;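 further: plate controls were vehicle for no effect and reference inhibitor for full effect; nearly all actives have a fitted effect of over 55% in size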
Target sequence (P08659 whole entry, looked up): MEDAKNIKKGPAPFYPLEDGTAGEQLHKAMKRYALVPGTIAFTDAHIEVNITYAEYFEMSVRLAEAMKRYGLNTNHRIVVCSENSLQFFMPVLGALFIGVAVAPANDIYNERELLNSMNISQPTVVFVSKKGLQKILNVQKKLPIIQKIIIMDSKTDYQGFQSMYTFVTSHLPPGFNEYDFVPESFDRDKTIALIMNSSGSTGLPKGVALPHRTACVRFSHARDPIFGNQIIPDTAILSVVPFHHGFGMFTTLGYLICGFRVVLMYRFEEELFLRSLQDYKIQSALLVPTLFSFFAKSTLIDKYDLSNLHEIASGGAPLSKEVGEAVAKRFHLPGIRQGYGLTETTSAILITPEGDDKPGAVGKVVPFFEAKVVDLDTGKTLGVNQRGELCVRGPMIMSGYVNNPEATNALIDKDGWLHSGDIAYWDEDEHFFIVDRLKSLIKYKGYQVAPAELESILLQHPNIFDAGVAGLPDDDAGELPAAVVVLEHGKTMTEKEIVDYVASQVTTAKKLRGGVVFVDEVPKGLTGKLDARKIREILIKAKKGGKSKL
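Purified P. pyralis luciferase, 10 nM final, with Km-level 10 uM D-luciferin and 10 uM ATP in 50 mM Tris acetate pH 7.5, 10 mM Mg acetate, 0.01% Tween-20, 0.05% BSA; 6-point qHTS titration about 60 µM downward; luminescence read.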
Rab9 promoter act = qHTS Assay for Rab9 Promoter Activators; Huh7 Rab9 promoter-luciferase reporter, luminescence, 24 h; Potency, µM (top dose mostly 9.22 µM), without a hit: at the top dose activation, negative = inhibition, most hits filed as activators; 320,000 compounds, 2.8% hits; AID 485297, 2010; further: % of control where 0% means no effect; nearly all actives have a fitted effect of over 60% in size
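Luminescence read-out: Huh7 cells stably expressing Rab9-luciferase, treated 24 h with compound at 37 °C, then lysed with luciferase reagent for 10 min at ambient before reading.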
ELG1 DNA repair = qHTS screen for small molecules that inhibit ELG1-dependent DNA repair in human embryonic kidney (HEK293T) cells expressing luciferase-tagged ELG1; HEK293T ELG1-luciferase reporter, luminescence, 16 h; DNA damage induced by 5-fluorouridine; Potency, µM (series often up to 46.1 µM), for inactives: at the highest dose activity change, negative = inhibition, actives largely listed as inhibitors; 330,000 compounds, 2.3% hits; AID 504467, 2011; further: on the % scale 0 is the no-effect control and ±100 the full control effect; nearly all actives have a fitted effect of over 55% in size
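Overnight (16 hr) co-exposure of 2,000 cells/well to 5-fluorouridine and compound at 37 °C preceded detection. Luciferase was quantified via ONE-Glo luminescence; loss of signal denotes inhibition.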
ELG1 genotoxic = qHTS screen for small molecules that induce genotoxicity in human embryonic kidney (HEK293T) cells expressing luciferase-tagged ELG1; HEK293T ELG1-luciferase reporter, luminescence, 16 h; Potency, µM (titrated, usually from 46 µM), without a hit: top-dose activity change, positive = activation, hits mostly activators; 330,000 compounds, 1.3% hits; AID 504466, 2011; further: % of control where 0% means no effect; nearly all actives have a fitted effect of over 60% in size
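DMSO vehicle served as control against compound-treated ELG1-luciferase HEK293T cells; exposure lasted 16 hr at 37 °C and 5% CO2, followed by ONE-Glo luminescence detection after 30 min.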
An asterisk follows results filed as active; ? = inconclusive; · = no result shown; [ ] = dose if it differs, or a comment. The call rests on the fitted dose curve; in most records, active means well fitted curve in the direction sought with a large enough effect; inconclusive means small, poorly fitted or top-dose-only effect, or another doubt; inactive means no such curve, though single readings can be large; an effect the other way counts as inactive or inconclusive. Potency means the concentration at half of the fitted maximal effect.

SMILES	NPC1 promoter act	SMN2 splice enh	FLuc modulator	Rab9 promoter act	ELG1 DNA repair	ELG1 genotoxic
CNC(=S)N/N=C/c1c(C(=O)OC)cnn1-c1ccc(F)cc1F	1%	·	1%	-5%	?	-6%
CCOC(=O)/C(C#N)=C/C=C1/C=CC=CN1C	23%	·	?	?	?	16%
O[C@H](COc1ccccc1)CN1CCCCC1	·	-6%[9.22 µM]	·	·	·	·
CCOC(=O)c1c(C)[nH]c(C(=O)COC(=O)C2(C)CC2(Cl)Cl)c1C (stereo not given)	?	-8%	13µM*	3.2µM*	-19%	?
NS(=O)(=O)c1ccc(CCNC(=O)c2ccc3c(c2)OCCO3)cc1	-2%	·	4%	-10%	-12%	2%
COc1ccc(C2CC(c3ccccc3)=NN2C(=O)COC(=O)c2ccc(S(C)(=O)=O)cc2)cc1 (stereo not given)	-1%	·	2%	-2%	?	0%
O=C(Nc1ccc2c(c1)OCCO2)c1cc2ccccc2o1	0.89µM*	1.3µM*	1.1µM*	0.45µM*	?	?
O=C(NNC(=S)NC(=O)c1sc2ccccc2c1Cl)c1ccc(Cl)cc1	-2%	-47%	?	-1%	?	3%
COc1ccc(S(=O)(=O)N(C)c2ccc(C(=O)N3CCCC3)cc2)cc1OC	-2%	·	1%	-4%	?	-2%
COc1cc2nc(CN3CCN(S(=O)(=O)c4ccccc4)CC3)[nH]c(=O)c2cc1OC	0%	·	0%	-3%	?	-1%
O=C(Nc1cc(F)ccc1F)c1cnn2c(C(F)F)cc(-c3ccccc3)nc12	·	-3%	4%	·	·	·
COc1cc(NC(=O)c2cc([N+](=O)[O-])ccc2NC(=O)CNC2CCCCC2)cc(OC)c1	-3%	·	2%	-4%	21µM*	-22%
CCOc1cc(C(=O)O/N=C(\N)c2ccccn2)cc(OCC)c1OCC	6%	·	?	4%	?	-11%
CCCc1nn2c(N)c(/C=C3\C=Nc4ccccc43)c(=O)nc2s1	-2%	15%	-16%	2%	-2%	1%
c1ccn2cc(-c3ccc4c(c3)OCO4)cc2c1	?	13µM*	3.4µM*	3.2µM*	?	?
Cc1ccc(NC(=O)N2CCCC(C(=O)O)C2)cc1 (stereo not given)	-2%	·	?	-3%	19%	4%
Cc1cc(C(=O)Nc2cccc(/C=C/C(=O)O)c2)c(C)o1	2%	8%	13µM*	5%	-4%	1%
CCOc1ccc(-c2nnc3ccc(SCc4ccc(C(=O)OC)o4)nn23)cc1	0%	-18%	-9%	22%	21µM*	-3%
CC(C)CN(C(=O)COC(=O)CNC(=O)c1sc2ccccc2c1Cl)C1CCS(=O)(=O)C1 (stereo not given)	-2%	·	12µM*	-6%	2%	2%
O=C(Nc1cccc(Cl)c1)c1ccc2ncsc2c1	4µM*	·	19µM*	3.5µM*	?	?
Cc1nc(C)c(-c2csc(Nc3ccccn3)n2)s1	0.56µM*	·	2.4µM*	0.5µM*	?	?
CN(C)c1ccc(NC(=O)/C=C/c2ccccc2Cl)cc1	?	20µM*	1.2µM*	2.5µM*	?	?
Cc1cc2c(cc1C)N(CC(=O)N1CCCC1)C(=O)CC(c1ccccc1)=N2	3%	26%	13µM*	18%	?	?
COc1ccc(-c2cc(C(=O)NCCc3ccccc3)c3c(-c4ccccc4)[nH]nc3n2)cc1	·	·	0%	·	·	·
O=C(NCCc1nc2ccccc2n1Cc1ccccc1)c1ccco1	·	?	3%	·	·	·
Cc1cc(C)c2nc(N3CCC(C(=O)NCc4ccccn4)CC3)sc2c1	11%	-32%	17µM*	21%	?	1%
O=C(Cc1cccs1)Nc1nnc(SCc2ccc(Br)cc2)s1	-1%	-3%	17µM*	-1%	?	3%
